The supplement of paper PMC10849652
Targets with a hit are over-represented here; the source holds about 7,900 in all. About 0.6% of all pairs of compound and target were hits. Unmarked numbers belong to inactive results.

Sequence of UniProt P50851 (P50851 whole entry, looked up): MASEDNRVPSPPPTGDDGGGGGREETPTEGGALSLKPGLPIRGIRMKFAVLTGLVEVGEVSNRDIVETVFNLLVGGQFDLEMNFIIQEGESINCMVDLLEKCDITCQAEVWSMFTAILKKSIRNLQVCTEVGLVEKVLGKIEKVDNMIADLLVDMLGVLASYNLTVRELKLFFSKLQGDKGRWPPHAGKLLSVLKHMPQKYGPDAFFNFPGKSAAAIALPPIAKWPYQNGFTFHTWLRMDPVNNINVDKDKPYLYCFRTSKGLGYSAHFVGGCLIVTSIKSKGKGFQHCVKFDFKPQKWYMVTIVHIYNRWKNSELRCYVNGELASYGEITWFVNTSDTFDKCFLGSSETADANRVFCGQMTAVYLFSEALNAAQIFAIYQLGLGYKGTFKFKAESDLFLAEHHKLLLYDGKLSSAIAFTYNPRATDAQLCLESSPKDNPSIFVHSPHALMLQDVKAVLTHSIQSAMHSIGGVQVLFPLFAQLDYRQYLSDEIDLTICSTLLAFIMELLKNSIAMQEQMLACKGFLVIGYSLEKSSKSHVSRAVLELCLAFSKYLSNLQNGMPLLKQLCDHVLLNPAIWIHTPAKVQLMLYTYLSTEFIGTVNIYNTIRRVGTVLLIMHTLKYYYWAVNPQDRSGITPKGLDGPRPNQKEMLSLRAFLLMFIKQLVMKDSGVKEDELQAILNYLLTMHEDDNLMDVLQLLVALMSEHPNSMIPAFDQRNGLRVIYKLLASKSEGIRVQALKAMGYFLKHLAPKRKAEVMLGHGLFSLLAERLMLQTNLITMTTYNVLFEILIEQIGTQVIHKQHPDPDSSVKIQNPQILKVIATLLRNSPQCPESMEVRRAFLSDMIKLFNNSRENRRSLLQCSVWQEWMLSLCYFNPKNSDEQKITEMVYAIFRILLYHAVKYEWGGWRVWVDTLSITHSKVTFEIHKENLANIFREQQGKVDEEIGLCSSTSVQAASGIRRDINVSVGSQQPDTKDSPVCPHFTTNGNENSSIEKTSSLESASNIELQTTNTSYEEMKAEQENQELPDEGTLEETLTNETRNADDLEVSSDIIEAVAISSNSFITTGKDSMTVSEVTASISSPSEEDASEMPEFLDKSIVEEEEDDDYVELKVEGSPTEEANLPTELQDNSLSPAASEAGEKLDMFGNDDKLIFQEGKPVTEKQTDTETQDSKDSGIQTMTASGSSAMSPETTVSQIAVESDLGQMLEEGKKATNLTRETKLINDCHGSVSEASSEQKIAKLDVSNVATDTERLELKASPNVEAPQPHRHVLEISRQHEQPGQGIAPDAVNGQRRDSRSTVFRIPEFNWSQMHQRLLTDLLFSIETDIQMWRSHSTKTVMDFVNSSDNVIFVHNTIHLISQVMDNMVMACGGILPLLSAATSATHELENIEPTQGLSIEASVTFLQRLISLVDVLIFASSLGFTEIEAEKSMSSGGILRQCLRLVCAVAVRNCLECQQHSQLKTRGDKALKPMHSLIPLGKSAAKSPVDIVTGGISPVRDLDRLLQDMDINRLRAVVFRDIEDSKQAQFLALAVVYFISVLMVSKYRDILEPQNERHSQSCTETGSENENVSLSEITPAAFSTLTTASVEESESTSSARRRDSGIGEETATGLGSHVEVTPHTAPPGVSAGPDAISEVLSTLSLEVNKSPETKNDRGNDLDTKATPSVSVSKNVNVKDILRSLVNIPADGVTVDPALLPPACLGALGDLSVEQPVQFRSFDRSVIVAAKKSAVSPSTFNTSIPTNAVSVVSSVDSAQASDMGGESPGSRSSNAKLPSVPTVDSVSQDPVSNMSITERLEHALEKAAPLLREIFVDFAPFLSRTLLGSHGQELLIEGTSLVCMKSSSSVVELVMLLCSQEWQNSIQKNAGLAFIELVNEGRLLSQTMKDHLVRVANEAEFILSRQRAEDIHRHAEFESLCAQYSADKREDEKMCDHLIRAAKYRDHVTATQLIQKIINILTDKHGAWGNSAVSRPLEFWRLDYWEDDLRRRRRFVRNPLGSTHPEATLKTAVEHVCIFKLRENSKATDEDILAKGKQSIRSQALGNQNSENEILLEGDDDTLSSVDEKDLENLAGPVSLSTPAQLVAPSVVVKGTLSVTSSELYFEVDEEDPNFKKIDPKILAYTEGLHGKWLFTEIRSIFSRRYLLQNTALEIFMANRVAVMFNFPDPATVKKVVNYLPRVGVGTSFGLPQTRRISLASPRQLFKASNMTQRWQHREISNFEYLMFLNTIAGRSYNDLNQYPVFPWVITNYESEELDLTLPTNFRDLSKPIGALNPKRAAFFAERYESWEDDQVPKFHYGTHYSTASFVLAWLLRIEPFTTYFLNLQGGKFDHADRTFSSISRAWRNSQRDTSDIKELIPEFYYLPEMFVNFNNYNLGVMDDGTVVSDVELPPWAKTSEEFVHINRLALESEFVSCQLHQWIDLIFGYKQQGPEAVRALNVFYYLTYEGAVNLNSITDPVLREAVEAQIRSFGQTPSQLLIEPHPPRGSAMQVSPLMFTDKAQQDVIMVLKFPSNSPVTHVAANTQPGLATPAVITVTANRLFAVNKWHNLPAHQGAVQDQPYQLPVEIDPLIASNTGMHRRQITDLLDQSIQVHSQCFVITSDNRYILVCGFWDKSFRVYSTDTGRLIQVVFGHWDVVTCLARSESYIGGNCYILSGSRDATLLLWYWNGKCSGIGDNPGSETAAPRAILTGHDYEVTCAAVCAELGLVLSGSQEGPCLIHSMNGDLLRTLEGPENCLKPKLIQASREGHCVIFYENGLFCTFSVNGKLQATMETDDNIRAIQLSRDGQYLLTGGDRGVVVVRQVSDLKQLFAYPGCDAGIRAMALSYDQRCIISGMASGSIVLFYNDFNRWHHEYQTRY
Sequence of UniProt Q86V48 (Q86V48 whole entry, looked up): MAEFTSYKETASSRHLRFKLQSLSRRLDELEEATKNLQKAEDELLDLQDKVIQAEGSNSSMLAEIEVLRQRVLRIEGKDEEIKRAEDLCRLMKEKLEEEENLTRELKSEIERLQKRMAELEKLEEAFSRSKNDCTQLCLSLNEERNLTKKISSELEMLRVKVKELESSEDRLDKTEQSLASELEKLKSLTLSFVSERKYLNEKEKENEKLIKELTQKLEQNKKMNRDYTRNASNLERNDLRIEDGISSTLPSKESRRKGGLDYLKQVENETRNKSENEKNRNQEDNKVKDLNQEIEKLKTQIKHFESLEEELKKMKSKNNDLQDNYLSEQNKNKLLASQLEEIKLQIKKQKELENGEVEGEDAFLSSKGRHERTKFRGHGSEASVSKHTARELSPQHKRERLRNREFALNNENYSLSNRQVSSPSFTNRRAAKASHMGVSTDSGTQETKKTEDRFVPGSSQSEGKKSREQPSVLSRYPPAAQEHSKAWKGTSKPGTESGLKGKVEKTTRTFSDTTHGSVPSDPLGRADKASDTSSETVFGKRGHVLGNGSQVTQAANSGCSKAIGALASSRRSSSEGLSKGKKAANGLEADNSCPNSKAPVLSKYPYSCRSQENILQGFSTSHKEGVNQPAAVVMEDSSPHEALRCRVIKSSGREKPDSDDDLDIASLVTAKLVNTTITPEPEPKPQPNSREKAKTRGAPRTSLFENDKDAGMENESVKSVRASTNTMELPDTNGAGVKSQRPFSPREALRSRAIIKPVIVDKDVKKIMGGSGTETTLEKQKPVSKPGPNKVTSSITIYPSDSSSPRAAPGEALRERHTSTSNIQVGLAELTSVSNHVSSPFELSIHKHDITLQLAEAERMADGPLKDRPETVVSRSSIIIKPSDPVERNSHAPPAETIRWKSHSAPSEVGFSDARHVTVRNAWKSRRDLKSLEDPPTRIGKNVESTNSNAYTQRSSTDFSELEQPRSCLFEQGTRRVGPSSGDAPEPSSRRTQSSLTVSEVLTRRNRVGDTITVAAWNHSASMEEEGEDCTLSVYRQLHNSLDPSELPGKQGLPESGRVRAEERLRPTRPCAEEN
Sequence of UniProt Q14653 (Q14653 whole entry, looked up): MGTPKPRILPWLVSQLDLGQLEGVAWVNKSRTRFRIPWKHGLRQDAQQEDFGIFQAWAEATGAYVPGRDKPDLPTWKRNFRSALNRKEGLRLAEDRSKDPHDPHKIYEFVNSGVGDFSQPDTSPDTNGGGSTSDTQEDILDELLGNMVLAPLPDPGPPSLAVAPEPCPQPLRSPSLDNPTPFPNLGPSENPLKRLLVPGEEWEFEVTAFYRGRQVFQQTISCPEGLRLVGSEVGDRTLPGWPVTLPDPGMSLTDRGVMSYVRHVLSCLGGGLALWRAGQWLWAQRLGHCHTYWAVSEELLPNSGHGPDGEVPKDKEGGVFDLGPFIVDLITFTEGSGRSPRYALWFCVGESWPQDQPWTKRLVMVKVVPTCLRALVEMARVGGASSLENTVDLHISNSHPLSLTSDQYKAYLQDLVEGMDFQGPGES
Sequence of UniProt Q13422 (Q13422 whole entry, looked up): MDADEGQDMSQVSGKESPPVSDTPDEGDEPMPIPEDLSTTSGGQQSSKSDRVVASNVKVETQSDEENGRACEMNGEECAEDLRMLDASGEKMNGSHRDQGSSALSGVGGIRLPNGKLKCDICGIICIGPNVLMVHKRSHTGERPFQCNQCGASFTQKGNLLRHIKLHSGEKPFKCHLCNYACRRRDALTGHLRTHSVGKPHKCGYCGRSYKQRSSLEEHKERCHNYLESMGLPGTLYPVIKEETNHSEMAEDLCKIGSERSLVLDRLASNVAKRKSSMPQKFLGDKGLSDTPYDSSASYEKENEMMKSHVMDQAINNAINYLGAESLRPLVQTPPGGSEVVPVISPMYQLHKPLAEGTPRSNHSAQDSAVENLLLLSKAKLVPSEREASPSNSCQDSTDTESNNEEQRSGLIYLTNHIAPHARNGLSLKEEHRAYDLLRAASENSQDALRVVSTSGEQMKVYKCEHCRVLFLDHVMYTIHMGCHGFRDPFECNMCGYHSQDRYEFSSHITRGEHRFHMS
Sequence of UniProt P49006 (P49006 whole entry, looked up): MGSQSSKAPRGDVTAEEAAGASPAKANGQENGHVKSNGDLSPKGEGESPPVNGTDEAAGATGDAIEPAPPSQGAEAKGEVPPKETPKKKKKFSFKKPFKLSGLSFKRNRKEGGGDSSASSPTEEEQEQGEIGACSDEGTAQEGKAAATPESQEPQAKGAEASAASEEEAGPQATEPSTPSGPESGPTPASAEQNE

The targets below were run with c1ccc([C@@H]2C[C@H]2NC2CCNCC2)cc1 (assay: log2 fold change, soluble protein after heating vs DMSO (PISA); higher = thermal stabilisation; K562 cells, 10 uM, 30 min; active = over 0.2 and 3.5 SD of the protein, either way, in both replicates (recomputed)).
Summary of the method: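 K562 cells at 2×10^6 cells/mL were treated with 10 μM compound for 30 min. Aliquots were heated for 3 min across 48°C-58°C, pooled, and extracted in PBS with 0.5% NP-40 at 4°C; soluble protein was the supernatant after 21,000xg for 90 min. Soluble protein was quantified by TMTpro 16plex LC-MS/MS with channel sums equalised, and reported as log2 fold change in thermal stability against DMSO controls, with values from duplicates.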
In the case of LAMP2 isoform 2 (UniProt P13473), the log2 fold change is reported as 0.007. MIER1 isoform 12 (UniProt Q8N108) showed a log2 fold change of 0.02. Target MAPK8 isoform 3 (UniProt P45983) has a log2 fold change of -0.055. For LUC7L3 (UniProt O95232), the log2 fold change was 0.028. MFSD5 isoform 2 (UniProt Q6N075) gave a log2 fold change of -0.055. Target IKZF1 isoform 2 (UniProt Q13422) has a log2 fold change of 0.061. KPNA1 (UniProt P52294) gave a log2 fold change of -0.001. Work on MARCKSL1 (UniProt P49006) yielded a log2 fold change of 0.011. For MAP4 (UniProt P27816), the log2 fold change was 0.037. Work on KNTC1 (UniProt P50748) yielded a log2 fold change of -0.008. LENG8 (UniProt Q96PV6) was tested, and the log2 fold change was 0.022. KTN1 (UniProt Q86UP2) showed a log2 fold change of 0.001. With JMJD6 isoform 3 (UniProt Q6NYC1) the log2 fold change was 0.097. LARP1 (UniProt Q6PKG0) showed a log2 fold change of -0.002. LRBA (UniProt P50851) showed a log2 fold change of -0.023. In the case of KCT2 (UniProt Q8NC54), the log2 fold change is reported as 0.028. For IK (UniProt Q13123), the log2 fold change was -0.045. MED1 (UniProt Q15648) showed a log2 fold change of 0.058. LMNA (UniProt P02545) gave a log2 fold change of 0.052. LUZP1 (UniProt Q86V48) showed a log2 fold change of -0.201. Target LRRFIP1 (UniProt Q32MZ4) has a log2 fold change of 0.011. INPP1 (UniProt P49441) gave a log2 fold change of 0.01. KSR1 (UniProt Q8IVT5) was tested, and the log2 fold change was 0.018. LEO1 (UniProt Q8WVC0) was tested, and the log2 fold change was -0.011. LIAS (UniProt O43766) gave a log2 fold change of 0.05. MAPKAPK5 (UniProt Q8IW41) was tested, and the log2 fold change was -0.009. Work on LMBR1 isoform 3 (UniProt Q8WVP7) yielded a log2 fold change of 0.078. KCTD2 (UniProt Q14681) was tested, and the log2 fold change was 0.158. Target MFSD11 (UniProt O43934) has a log2 fold change of -0.049. ITM2B (UniProt Q9Y287) showed a log2 fold change of -0.112. IRF3 (UniProt Q14653) gave a log2 fold change of -0.01.
